Experimental data: PubChem BioAssay AID1159580 (chemical genetic matrix, 2015)
In all, about 5,500 compounds went through this assay and about 2,000 (36%) were called active. Roughly 18% stayed inconclusive and do not appear here. The list shows a part of the results. Values without a mark were called inactive. No stated cut-off is given here; in the data, active means normalized growth mostly below about 0.91 (no sharp cut-off); inconclusive means no clear call, values can overlap the other calls; inactive means mostly above about 0.92.

Experiment: chemical genetic growth profiling, strain panel (AID 1159580);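 further: tested at 20 µM; growth read once vehicle control cultures reached saturation at 30 °C; 1 = growth at the plate median or of vehicle wells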
Conditions: growth OD

Structure (SMILES): CC1[C@H](C)OC(=O)CC(O)CC(O)CC(O)CCC(O)C(O)C[C@]2(O)CC(O)C(C(=O)O)C(CC(OC3O[C@H](C)[C@@H](O)[C@H](N)[C@@H]3O)/C=C/C=C/C=C/C=C/CC/C=C/C=C/[C@H](C)[C@H]1O)O2 (stereo partly specified)
- normalized growth (S. cerevisiae deletion strains, locus YKL009W, strain mrt4, stronger effect = lower value): 0.0887 (active)
- normalized growth (S. cerevisiae deletion strains, locus YKL068W, stronger effect = lower value): 0.0555 (active)
- normalized growth (S. cerevisiae deletion strains, locus YKL085W, strain MDH1 (second series), stronger effect = lower value): 0.0538 (active)
- normalized growth (S. cerevisiae deletion strains, locus YKL085W, strain MDH1, stronger effect = lower value): 0.0538 (active)
- normalized growth (S. cerevisiae deletion strains, locus YKL160W, strain elf1, stronger effect = lower value): 0.952
- normalized growth (S. cerevisiae deletion strains, locus YKL190W, strain CNB1, stronger effect = lower value): 0.193 (active)
- normalized growth (S. cerevisiae deletion strains, locus YKR001C, strain vps1, stronger effect = lower value): 0.0857 (active)
- normalized growth (S. cerevisiae deletion strains, locus YKR026C, strain gcn3, stronger effect = lower value): 0.0734 (active)
- normalized growth (S. cerevisiae deletion strains, locus YKR091W, strain srl3, stronger effect = lower value): 0.986
- normalized growth (S. cerevisiae deletion strains, locus YLL001W, strain dnm1, stronger effect = lower value): 0.759 (active)
- normalized growth (S. cerevisiae deletion strains, locus YLL026W, stronger effect = lower value): 0.446 (active)
- normalized growth (S. cerevisiae deletion strains, locus YLL041C, strain sdh2, stronger effect = lower value): 0.913 (active)
- normalized growth (S. cerevisiae deletion strains, locus YLR027C, strain aat2, stronger effect = lower value): 0.633 (active)
- normalized growth (S. cerevisiae deletion strains, locus YLR039C, strain RIC1, stronger effect = lower value): 0.0871 (active)
- normalized growth (S. cerevisiae deletion strains, locus YLR058C, strain SHM2, stronger effect = lower value): 0.374 (active)
- normalized growth (S. cerevisiae deletion strains, locus YLR102C, strain apc9, stronger effect = lower value): 0.283 (active)
- normalized growth (S. cerevisiae deletion strains, locus YLR113W, strain HOG1, stronger effect = lower value): 0.124 (active)
- normalized growth (S. cerevisiae deletion strains, locus YLR221C, strain rsa3, stronger effect = lower value): 0.36 (active)
- normalized growth (S. cerevisiae deletion strains, locus YLR258W, strain gsy2, stronger effect = lower value): 0.857 (active)
- normalized growth (S. cerevisiae deletion strains, locus YLR262C, strain YPT6 (second series), stronger effect = lower value): 0.799 (active)
- normalized growth (S. cerevisiae deletion strains, locus YLR262C, strain YPT6, stronger effect = lower value): 0.0948 (active)
- normalized growth (S. cerevisiae deletion strains, locus YLR268W, strain sec22, stronger effect = lower value): 0.119 (active)
- normalized growth (S. cerevisiae deletion strains, locus YLR320W, strain mms22, stronger effect = lower value): 1
- normalized growth (S. cerevisiae deletion strains, locus YLR330W, strain CHS5, stronger effect = lower value): 0.176 (active)
- normalized growth (S. cerevisiae deletion strains, locus YLR342W, strain FKS1 (second series), stronger effect = lower value): 0.126 (active)
- normalized growth (S. cerevisiae deletion strains, locus YLR342W, strain FKS1, stronger effect = lower value): 0.376 (active)
- normalized growth (S. cerevisiae deletion strains, locus YLR357W, strain rsc2, stronger effect = lower value): 0.123 (active)
- normalized growth (S. cerevisiae deletion strains, locus YLR370C, strain arc18, stronger effect = lower value): 0.0729 (active)
- normalized growth (S. cerevisiae deletion strains, locus YLR371W, strain rom2, stronger effect = lower value): 0.112 (active)
- normalized growth (S. cerevisiae deletion strains, locus YLR384C, strain iki3, stronger effect = lower value): 0.907 (active)
- normalized growth (S. cerevisiae deletion strains, locus YLR418C, strain cdc73, stronger effect = lower value): 0.202 (active)
- normalized growth (S. cerevisiae deletion strains, locus YML016C, strain PPZ1, stronger effect = lower value): 0.841 (active)
- normalized growth (S. cerevisiae deletion strains, locus YML032C, strain rad52, stronger effect = lower value): 0.333 (active)
- normalized growth (S. cerevisiae deletion strains, locus YML120C, strain ndi1, stronger effect = lower value): 0.0634 (active)
- normalized growth (S. cerevisiae deletion strains, locus YML124C, strain tub3, stronger effect = lower value): 0.103 (active)
- normalized growth (S. cerevisiae deletion strains, locus YMR058W, strain fet3, stronger effect = lower value): 0.318 (active)
- normalized growth (S. cerevisiae deletion strains, locus YMR078C, strain ctf18, stronger effect = lower value): 0.612 (active)
- normalized growth (S. cerevisiae deletion strains, locus YMR125W, strain sto1, stronger effect = lower value): 0.112 (active)
- normalized growth (S. cerevisiae deletion strains, locus YMR129W, stronger effect = lower value): 0.0795 (active)
- normalized growth (S. cerevisiae deletion strains, locus YMR205C, strain PFK2, stronger effect = lower value): 0.916
- normalized growth (S. cerevisiae deletion strains, locus YMR223W, strain ubp8, stronger effect = lower value): 0.0876 (active)
- normalized growth (S. cerevisiae deletion strains, locus YMR231W, strain pep5, stronger effect = lower value): 0.839 (active)
- normalized growth (S. cerevisiae deletion strains, locus YMR263W, strain SAP30, stronger effect = lower value): 0.0585 (active)
- normalized growth (S. cerevisiae deletion strains, locus YMR307W, strain GAS1, stronger effect = lower value): 0.103 (active)
- normalized growth (S. cerevisiae deletion strains, locus YNL067W, strain RPL9B, stronger effect = lower value): 0.0572 (active)
- normalized growth (S. cerevisiae deletion strains, locus YNL071W, strain lat1, stronger effect = lower value): 0.885 (active)
- normalized growth (S. cerevisiae deletion strains, locus YNL128W, strain TEP1, stronger effect = lower value): 0.0617 (active)
- normalized growth (S. cerevisiae deletion strains, locus YNL153C, strain GIM3, stronger effect = lower value): 0.0492 (active)
- normalized growth (S. cerevisiae deletion strains, locus YNL183C, strain NPR1, stronger effect = lower value): 0.00104 (active)
- normalized growth (S. cerevisiae deletion strains, locus YNL209W, strain ssb2, stronger effect = lower value): 0.816 (active)
- normalized growth (S. cerevisiae deletion strains, locus YNL233W, strain BNI4, stronger effect = lower value): 0.135 (active)
- normalized growth (S. cerevisiae deletion strains, locus YNL248C, strain rpa49, stronger effect = lower value): 0.104 (active)
- normalized growth (S. cerevisiae deletion strains, locus YNL250W, strain rad50, stronger effect = lower value): 0.0643 (active)
- normalized growth (S. cerevisiae deletion strains, locus YNL271C, strain bni1, stronger effect = lower value): 0.0657 (active)
- normalized growth (S. cerevisiae deletion strains, locus YNL298W, strain CLA4, stronger effect = lower value): 0.0613 (active)
- normalized growth (S. cerevisiae deletion strains, locus YNL307C, strain MCK1, stronger effect = lower value): 0.0855 (active)
- normalized growth (S. cerevisiae deletion strains, locus YNL322C, strain KRE1 (second series), stronger effect = lower value): 0.695 (active)
- normalized growth (S. cerevisiae deletion strains, locus YNL322C, strain KRE1, stronger effect = lower value): 0.0469 (active)
- normalized growth (S. cerevisiae deletion strains, locus YNR049C, strain mso1, stronger effect = lower value): 0.951
- normalized growth (S. cerevisiae deletion strains, locus YNR052C, strain pop2, stronger effect = lower value): 0.0638 (active)
- normalized growth (S. cerevisiae deletion strains, locus YOL006C, strain TOP1, stronger effect = lower value): 0.276 (active)
- normalized growth (S. cerevisiae deletion strains, locus YOL012C, strain htz1): 0.206
- normalized growth (S. cerevisiae deletion strains, locus YOL147C, strain pex11, stronger effect = lower value): 0.111 (active)
- normalized growth (S. cerevisiae deletion strains, locus YOR001W, strain rrp6, stronger effect = lower value): 0.102 (active)
- normalized growth (S. cerevisiae deletion strains, locus YOR061W, strain CKA2, stronger effect = lower value): 0.41 (active)
- normalized growth (S. cerevisiae deletion strains, locus YOR069W, strain VPS5, stronger effect = lower value): 0.156 (active)
- normalized growth (S. cerevisiae deletion strains, locus YOR070C, strain gyp1, stronger effect = lower value): 0.95
- normalized growth (S. cerevisiae deletion strains, locus YOR080W, strain dia2, stronger effect = lower value): 0.826 (active)
- normalized growth (S. cerevisiae deletion strains, locus YOR083W, strain WHI5, stronger effect = lower value): 0.798 (active)
- normalized growth (S. cerevisiae deletion strains, locus YOR106W, strain vam3, stronger effect = lower value): 0.284 (active)
- normalized growth (S. cerevisiae deletion strains, locus YOR136W, strain idh2, stronger effect = lower value): 0.221 (active)
- normalized growth (S. cerevisiae deletion strains, locus YOR144C, strain elg1, stronger effect = lower value): 0.123 (active)
- normalized growth (S. cerevisiae deletion strains, locus YOR184W, strain ser1, stronger effect = lower value): 0.0785 (active)
- normalized growth (S. cerevisiae deletion strains, locus YOR231W, strain MKK1, stronger effect = lower value): 0.105 (active)
- normalized growth (S. cerevisiae deletion strains, locus YOR265W, strain rbl2, stronger effect = lower value): 0.887 (active)
- normalized growth (S. cerevisiae deletion strains, locus YOR270C, strain vph1, stronger effect = lower value): 0.837
- normalized growth (S. cerevisiae deletion strains, locus YOR290C, strain snf2, stronger effect = lower value): 1.01
- normalized growth (S. cerevisiae deletion strains, locus YOR316C, strain cot1, stronger effect = lower value): 0.236 (active)
- normalized growth (S. cerevisiae deletion strains, locus YPL051W, strain arl3, stronger effect = lower value): 0.885 (active)
- normalized growth (S. cerevisiae deletion strains, locus YPL055C, strain LGE1, stronger effect = lower value): 0.0909 (active)
- normalized growth (S. cerevisiae deletion strains, locus YPL078C, strain atp4, stronger effect = lower value): 0.757 (active)
- normalized growth (S. cerevisiae deletion strains, locus YPL106C, strain sse1, stronger effect = lower value): 0.229 (active)
- normalized growth (S. cerevisiae deletion strains, locus YPL240C, strain hsp82, stronger effect = lower value): 0.943
- normalized growth (S. cerevisiae deletion strains, locus YPL241C, strain CIN2, stronger effect = lower value): 0.182 (active)
- normalized growth (S. cerevisiae deletion strains, locus YPL256C, strain CLN2, stronger effect = lower value): 0.116 (active)
- normalized growth (S. cerevisiae deletion strains, locus YPR119W, strain clb2, stronger effect = lower value): 0.271 (active)
- normalized growth (S. cerevisiae deletion strains, locus YPR141C, strain kar3, stronger effect = lower value): 0.0655 (active)
- normalized growth (S. cerevisiae deletion strains, locus YPR163C, strain tif3, stronger effect = lower value): 0.152 (active)
- normalized growth (S. cerevisiae deletion strains, locus YPR167C, strain met16, stronger effect = lower value): 0.0932 (active)
- normalized growth (S. cerevisiae deletion strains, strain wtn01, stronger effect = lower value): 0.0877 (active)
- normalized growth (S. cerevisiae strains, strain wild type, stronger effect = lower value): 0.0547 (active)
